Measured values from PubChem BioAssay (EPA / NIEHS).
“And” between values parts separate entries of the source, which are not always exact repeats. Equal values may be shown once. Records with an inconclusive call do not appear. Some compounds were tested as several samples or in several runs, with calls that do not always agree. The source made the active and inactive calls. The calls were made as follows, unless noted: active = hit-call score of the fitted dose curve at least 0.9, where 1 is the maximum; inactive = score below 0.9.

Columns and labels:
[1] = ATG_TCF_b_cat_CIS: Attagene CIS-FACTORIAL HepG2 Assay for human T-Cell-Factor with beta-catenin (TCF/b-cat) (AID 2282965); details: HepG2 TCF/beta-catenin cis-reporter transcription, actives raise or lower the signal
Method in brief: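 Cells of the HepG2 line carry transiently transfected reporter units whose promoters respond to endogenous factors. Twenty-four hours post-dosing, reporter mRNA induction is measured by fluorescent RT-PCR and capillary electrophoresis, with DMSO as baseline.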

[2] = ATG_TAL_CIS: Attagene CIS-FACTORIAL HepG2 Assay for human TAL Basal Promoter (AID 2282966); details: HepG2 Attagene cis-factorial TAL promoter reporter; actives raise or lower the signal;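 also: background control endpoint measuring basal TAL promoter reporter mRNA not a specific factor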
Method in brief: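 HepG2, transient MRTU transfection, 24 h compound exposure; RNA → oligo(dT) RT → PCR → 6-FAM primer extension → HpaI digest → CE fluorescence. Bidirectional curve fit vs DMSO. Background-control readout.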

[3] = ATG_TGFb_CIS: Attagene CIS-FACTORIAL HepG2 Assay for human Transforming Growth Factor (TGF) (AID 2282967); details: HepG2 Attagene CIS TGFb reporter, mRNA transcription; actives raise or lower the signal
Method in brief: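 HepG2 cells transiently transfected with cis-promoter-driven multiple reporter units measure endogenous TF activity; reporter mRNA quantified at 24 h by RT-PCR, FAM labeling, HpaI digestion and capillary electrophoresis. Bidirectional fit vs DMSO.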

[4] = ATG_VDRE_CIS: Attagene CIS-FACTORIAL HepG2 Assay for human Vitamin D Receptor Element (VDRE) (AID 2282968); details: HepG2 VDRE cis-reporter transcription, actives raise or lower the signal
Method in brief: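 Transient MRTU transfection of HepG2, 24 h compound exposure. Readout: reporter transcripts via RT-PCR and capillary electrophoresis, fluorescence. Bidirectional fit vs DMSO.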

[5] = molecular target: Nuclear receptor subfamily 1 group I member 3 (Homo sapiens) (UniProt Q14994); test: ATG_CAR_TRANS: Attagene TRANS-FACTORIAL HepG2 Assay for human Constitutive Androstane Receptor (CAR) (AID 2282969; active = hit-call score of the fitted dose curve at least 0.9, where 1 is the maximum;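 also: activators raise reporter mRNA above DMSO so AC50 marks induction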); details: HepG2 Attagene TRANS-FACTORIAL CAR reporter
Nuclear receptor subfamily 1 group I member 3 (Homo sapiens), sequence (Q14994 whole entry, looked up, the tested form may be a part): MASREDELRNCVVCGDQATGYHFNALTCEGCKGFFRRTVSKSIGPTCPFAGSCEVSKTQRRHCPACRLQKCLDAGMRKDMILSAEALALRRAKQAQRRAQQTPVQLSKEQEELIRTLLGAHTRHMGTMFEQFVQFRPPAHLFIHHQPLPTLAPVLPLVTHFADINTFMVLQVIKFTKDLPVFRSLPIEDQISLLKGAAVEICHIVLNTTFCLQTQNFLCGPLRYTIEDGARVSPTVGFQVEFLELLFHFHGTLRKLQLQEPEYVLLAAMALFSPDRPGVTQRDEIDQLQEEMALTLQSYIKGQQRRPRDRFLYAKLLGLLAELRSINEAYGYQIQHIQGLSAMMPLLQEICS
Method in brief: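 Transiently transfected HepG2, multiplex TRANS reporters (CAR-Gal4 chimera driving GAL4-UAS reporter). 24 h dosing. Readout: reporter transcript by RT-PCR + capillary electrophoresis, fluorescence intensity; positive direction vs DMSO.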

[6] = molecular target: Estrogen receptor (Homo sapiens) (UniProt P03372); test: ATG_ERa_TRANS: Attagene TRANS-FACTORIAL HepG2 Assay for human Estrogen Receptor alpha (ERa) (AID 2282970; active = hit-call score of the fitted dose curve at least 0.9, where 1 is the maximum); details: HepG2 Attagene TRANS ERa GAL4 reporter, mRNA
Estrogen receptor (Homo sapiens), sequence (P03372 whole entry, looked up, the tested form may be a part): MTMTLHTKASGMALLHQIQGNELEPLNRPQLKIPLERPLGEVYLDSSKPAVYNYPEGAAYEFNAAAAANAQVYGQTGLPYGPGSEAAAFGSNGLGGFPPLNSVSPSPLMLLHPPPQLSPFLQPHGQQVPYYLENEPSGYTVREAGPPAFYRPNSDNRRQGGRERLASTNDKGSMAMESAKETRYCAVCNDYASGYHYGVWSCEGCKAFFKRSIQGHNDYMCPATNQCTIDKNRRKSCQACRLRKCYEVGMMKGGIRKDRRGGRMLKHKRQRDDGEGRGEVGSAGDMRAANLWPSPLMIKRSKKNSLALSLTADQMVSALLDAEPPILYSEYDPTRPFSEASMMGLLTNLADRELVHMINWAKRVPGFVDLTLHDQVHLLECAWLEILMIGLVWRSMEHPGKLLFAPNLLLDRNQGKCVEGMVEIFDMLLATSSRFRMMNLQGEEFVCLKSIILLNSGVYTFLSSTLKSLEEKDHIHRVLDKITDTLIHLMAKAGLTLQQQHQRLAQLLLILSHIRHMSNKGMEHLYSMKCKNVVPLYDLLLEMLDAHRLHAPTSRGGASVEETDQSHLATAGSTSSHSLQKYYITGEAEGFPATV
Method in brief: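 Reporter mRNA induction after 24 hours, detected by fluorescent RT-PCR and capillary electrophoresis, gives the read-out. Cells are HepG2 transiently transfected with GAL4-UAS reporter transcription units responding to chimeric NR-Gal4. Activity is taken as gain of signal over DMSO baseline.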

[7] = molecular target: Steroid hormone receptor ERR1 (Homo sapiens) (UniProt P11474); test: ATG_ERRa_TRANS: Attagene TRANS-FACTORIAL HepG2 Assay for human Estrogen-Related Receptor alpha (ERRa) (AID 2282971; active = hit-call score of the fitted dose curve at least 0.9, where 1 is the maximum); details: HepG2 Attagene TRANS reporter, ERRa transactivation
Steroid hormone receptor ERR1 (Homo sapiens), sequence (P11474 whole entry, looked up, the tested form may be a part): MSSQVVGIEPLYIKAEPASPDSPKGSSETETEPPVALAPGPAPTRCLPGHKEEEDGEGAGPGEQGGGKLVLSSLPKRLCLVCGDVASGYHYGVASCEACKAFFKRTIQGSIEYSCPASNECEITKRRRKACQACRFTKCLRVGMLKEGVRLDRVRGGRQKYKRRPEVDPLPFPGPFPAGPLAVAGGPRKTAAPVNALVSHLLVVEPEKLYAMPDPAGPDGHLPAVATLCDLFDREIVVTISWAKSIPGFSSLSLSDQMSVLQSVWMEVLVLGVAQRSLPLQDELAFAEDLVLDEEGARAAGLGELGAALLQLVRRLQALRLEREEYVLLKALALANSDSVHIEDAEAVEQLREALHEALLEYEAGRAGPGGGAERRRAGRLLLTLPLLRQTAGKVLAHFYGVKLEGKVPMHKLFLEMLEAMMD
Method in brief: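 Transfected HepG2, 24 h dosing, ERRa-Gal4 chimera driving GAL4-UAS reporter. Readout: reporter mRNA via RT-PCR plus capillary electrophoresis (fluorescence). Positive direction vs DMSO control.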

[8] = ATG_M_19_TRANS: Attagene TRANS-FACTORIAL HepG2 Assay for M19 Transcription Factor (Internal Marker) (AID 2282974; active = hit-call score of the fitted dose curve at least 0.9, where 1 is the maximum); details: HepG2 Attagene TRANS-FACTORIAL M19 internal marker reporter
Method in brief: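 HepG2 transiently transfected with GAL4-UAS multiplex reporter constructs, exposed 24 h; reporter RNA quantified by RT-PCR, 6-FAM labeling, HpaI digestion and capillary electrophoresis; internal background marker fitted upward versus DMSO.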

[9] = ATG_GAL4_TRANS: Attagene TRANS-FACTORIAL HepG2 Assay for GAL4 (Internal Marker) (AID 2282976; active = hit-call score of the fitted dose curve at least 0.9, where 1 is the maximum); details: HepG2 Attagene TRANS GAL4 internal marker reporter
Method in brief: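 RT-PCR/capillary electrophoresis readout of reporter mRNA. HepG2, transient MRTU transfection (GAL4-UAS reporters), 24 h compound exposure. Background-control endpoint, positive direction vs DMSO baseline.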

[10] = molecular target: X-box-binding protein 1 (Homo sapiens) (UniProt P17861); test: ATG_Xbp1_CIS: Attagene CIS-FACTORIAL HepG2 Assay for human X-box Binding Protein 1 (XBP1) (AID 2282972); details: HepG2 XBP1 cis-element reporter, Attagene multiplex; actives raise or lower the signal
X-box-binding protein 1 (Homo sapiens), sequence (P17861 whole entry, looked up): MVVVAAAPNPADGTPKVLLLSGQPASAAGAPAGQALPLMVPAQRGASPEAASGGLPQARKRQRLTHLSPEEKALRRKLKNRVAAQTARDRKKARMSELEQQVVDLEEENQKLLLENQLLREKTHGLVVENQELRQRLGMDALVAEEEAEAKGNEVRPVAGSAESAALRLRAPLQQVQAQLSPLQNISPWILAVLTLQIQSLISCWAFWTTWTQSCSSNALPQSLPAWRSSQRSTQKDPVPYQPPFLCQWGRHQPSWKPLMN
Method in brief: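 Human hepatoma HepG2, cis-element reporter system, 24 h treatment; mRNA quantified by RT-PCR/CE fluorescence; fit relative to DMSO.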

Measured: AC50

C[Si](C)(C)C(F)(F)C(F)(F)C(F)(F)F
not listed: [10]
inactive: all other assays above

CCCCC(CC)C(=O)OCCOCCOCCOC(=O)C(CC)CCCC (configuration not stated)
active: [4] 65.8 µM
not listed: [8] | [10]
inactive: all other assays above

CC(C)CC(C)O (configuration not stated)
not listed: [6] | [7] | [10]
inactive: all other assays above

FC(F)(F)COC(OCC(F)(F)F)OCC(F)(F)F
not listed: [8]
inactive: all other assays above

OCC(CO)(CO)CO
not listed: [7] | [9] | [10]
inactive: all other assays above

CNC(C)=O
inactive: [1] | [2] | [3] | [4] | [5] | [6]

NCC(F)(F)C(F)(F)C(F)(F)C(F)(F)F
inactive: all assays above

CC(C)c1nnc2ccc(-c3ocnc3-c3cc(F)ccc3F)cn12
active: [4] 37.7 µM
not listed: [8] | [9] | [10]
inactive: all other assays above

CCCCCOC(C)=O
inactive: [1] | [2] | [3] | [4] | [5] | [8]

Cc1nc(-c2ccccn2)ncc1C(=O)Nn1cc(C)c2cc(F)ccc21
not listed: [6] | [10]
inactive: all other assays above

O=S(=O)(O)c1ccc(N=Nc2c(O)ccc3cc(S(=O)(=O)O)ccc23)cc1
not listed: [9] | [10]
inactive: all other assays above

CCCCCCCCN(C)C
active: [4] 0.00907 µM
not listed: [5] | [9]
inactive: all other assays above

C=CCc1cc(S(=O)(=O)c2ccc(O)c(CC=C)c2)ccc1O
active: [1] 43.7 µM | [4] 9.12 µM | [6] 2.06 µM
not listed: [5] | [7]
inactive: all other assays above

S=P(N1CC1)(N1CC1)N1CC1
inactive: [1] | [2] | [3] | [4] | [5] | [6] | [7] | [10] | [8] | [9]
active: [4] 17 µM and 27.4 µM

O=C1CN(N=Cc2ccc([N+](=O)[O-])o2)C(=O)N1
active: [1] 21.4 µM | [6] 32.1 µM
inactive: [2] | [3] | [4] | [8]

CCN(CC)C(=S)SSC(=S)N(CC)CC
active: [1] 118 µM | [4] 117 µM | [10] 139 µM
not listed: [7] | [9]
inactive: all other assays above

CCc1ccc(O)c(C(C)(C)C)c1
inactive: [1] | [2] | [3] | [10] | [8]
active: [4] 43 µM | [6] 24.2 µM

O=C(NO)C1(NS(=O)(=O)c2ccc(Oc3ccc(F)cc3)cc2)CCOCC1
inactive: [1] | [2] | [3] | [4] | [6]

OC(CCl)CCl
not listed: [7] | [10]
inactive: all other assays above

NNC(=O)c1ccncc1
not listed: [5] | [10]
inactive: all other assays above

NC(=O)N(O)[C@@H]1COc2cc(OCc3ccccc3)ccc21
not listed: [7] | [8] | [10]
inactive: all other assays above

CCCCCCCCCCCCCCCCOS(=O)(=O)O
inactive: [2] | [4] | [6] | [7] | [8]
active: [1] 25.7 µM | [3] 11.5 µM

OCc1c[nH]c2ccccc12
active: [4] 5.32 µM [middle of 5 runs] | [6] 5.36 µM [middle of 5 runs]
not listed: [10]
inactive: all other assays above

O=C(Cl)C(F)(F)C(F)(F)C(F)(F)C(=O)Cl
inactive: all assays above

O=C(O)c1cccc(C[C@@H]2COc3ccc(OCc4nc5cc(F)ccc5s4)cc3[C@@H]2O)c1
active: [1] 37.8 µM
not listed: [7] | [9] | [10]
inactive: all other assays above

CCOc1ccc2[nH]cc(C(=O)NCc3ccccc3)c(=O)c2n1
active: [4] 27.6 µM
not listed: [7] | [8] | [10]
inactive: all other assays above

OCc1ccccc1
not listed: [6]
inactive: all other assays above

O=C(O)CO
not listed: [7] | [10]
inactive: all other assays above

Cc1ncc([C@@H](CCCCCCc2ccc3c(n2)NCCC3)CC(=O)O)cn1
inactive: [1] | [2] | [3] | [4] | [8] | [9]

Cc1nccn1-c1ccc(Sc2cccc(C3(C(N)=O)CCOCC3)c2)cc1
active: [2] 6.43 µM | [4] 4.16 µM
inactive: [3] | [5] | [6]

COS(C)(=O)=O
inactive: [1] | [2] | [3] | [4] | [6] | [9]

CC1(C)C(=O)N(Cl)C(=O)N1Cl
inactive: [1] | [2] | [3] | [4] | [8]

CCOC(N)=O
inactive: [1] | [2] | [3] | [6] | [10] | [9]

CC(C)C(=O)Nc1ccc([N+](=O)[O-])c(C(F)(F)F)c1
active: [10] 27 µM
inactive: [1] | [2] | [3] | [6] | [8]

O=c1[nH]cnc2c1ncn2[C@H]1CC[C@@H](CO)O1
inactive: [1] | [2] | [3] | [5] | [10] | [8]

Cn1c(=O)c2[nH]cnc2n(C)c1=O
inactive: [2] | [3] | [6] | [10] | [8]
active: [1] 100 µM

O=C(N[C@H](CO)[C@H](O)c1ccc([N+](=O)[O-])cc1)C(Cl)Cl
not listed: [4] | [7]
inactive: all other assays above

OC[C@H]1O[C@@H]2O[C@H]3[C@H](O)[C@@H](O)[C@@H](O[C@H]4[C@H](O)[C@@H](O)[C@@H](O[C@H]5[C@H](O)[C@@H](O)[C@@H](O[C@H]6[C@H](O)[C@@H](O)[C@@H](O[C@H]7[C@H](O)[C@@H](O)[C@@H](O[C@H]1[C@H](O)[C@H]2O)O[C@@H]7CO)O[C@@H]6CO)O[C@@H]5CO)O[C@@H]4CO)O[C@@H]3CO
inactive: [1] | [2] | [3] | [4] | [10]
